PubChem BioAssay (NCI)
Values joined by “and” are separate entries in the source; they are usually repeats but may differ in a detail not shown here. Identical values can stand only once. About 79,000 compounds went through this panel and 15% of them were active in at least one assay; those are over-represented in the sample as a whole. The source holds several records for some structures; these can differ, active in one and inactive in another. Active and inactive are the calls of the source. Cut-off read from the data, not from the text of the source: active = growth inhibition above about 70%; inactive = the rest.

Key:
[1] = NCI Yeast Anticancer Drug Screen. Data for the rad50 strain (AID 155);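 note: 0% = growth of vehicle-only cultures of the same strain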; settings: S. cerevisiae rad50 strain growth inhibition, stronger effect = higher value
Summary of the method: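 Genetically altered yeast (DNA repair pathway); compound treatment; growth inhibition vs vehicle ctrl.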

[2] = NCI Yeast Anticancer Drug Screen. Data for the mec2-1 strain (AID 157); settings: S. cerevisiae mec2-1 strain, stronger effect = higher value
Summary of the method: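 Strain: mec2-1 (DNA repair/cell cycle alteration). Compound exposure, then growth measured; inhibition expressed relative to vehicle.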

[3] = NCI Yeast Anticancer Drug Screen. Data for the sgs1 mgt1 strain (AID 161);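 note: 0% = growth of cultures given vehicle only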; settings: S. cerevisiae sgs1 mgt1 strain, stronger effect = higher value
Summary of the method: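 Test agents were incubated with a DNA-repair-mutant yeast strain. Growth was then read and compared against vehicle-treated controls.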

[4] = NCI Yeast Anticancer Drug Screen. Data for the cln2 rad14 strain (AID 165);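 note: 0% = growth equal to vehicle treated cultures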; settings: S. cerevisiae cln2 rad14 strain, stronger effect = higher value
Summary of the method: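 Compounds are applied to the cln2 rad14 yeast strain, and growth is then compared with that of vehicle-treated cultures to give inhibition.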

[5] = NCI Yeast Anticancer Drug Screen. Data for the bub3 strain (AID 167); settings: S. cerevisiae bub3 mutant strain, stronger effect = higher value
Summary of the method: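 Yeast carrying a defined mutation is treated with each compound, and growth is compared with that of vehicle-exposed cells to give inhibition.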

[6] = NCI Yeast Anticancer Drug Screen. Data for the mlh1 rad18 strain (AID 175); settings: S. cerevisiae mlh1 rad18 strain growth inhibition, stronger effect = higher value
Summary of the method: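 Read-out is yeast growth inhibition, calculated against vehicle-only controls. The compound was applied to a strain engineered with DNA damage repair alterations.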

[7] = at 5.0 µM (retest, dose inferred, filed as 0.5)
[8] = at 50.0 µM (retest, dose inferred, filed as 5.0)

| Structure (SMILES) | growth inhibition [1, 7] | growth inhibition [1, 8] | growth inhibition ([1]; at 50.0 µM) | growth inhibition [2, 7] | growth inhibition [2, 8] | growth inhibition ([2]; at 50.0 µM) | growth inhibition [3, 7] | growth inhibition [3, 8] | growth inhibition ([3]; at 50.0 µM) | growth inhibition [4, 7] | growth inhibition [4, 8] | growth inhibition ([4]; at 50.0 µM) | growth inhibition [5, 7] | growth inhibition [5, 8] | growth inhibition ([5]; at 50.0 µM) | growth inhibition [6, 7] | growth inhibition [6, 8] | growth inhibition ([6]; at 50.0 µM) |
| --- | --- | --- | --- | --- | --- | --- | --- | --- | --- | --- | --- | --- | --- | --- | --- | --- | --- | --- |
| CCN1/C(=C\c2ccc3cc(C)ccc3[n+]2CC)[Se]c2ccccc21 | 98% (active) | 98% (active) | 99.2% (active) | 100% (active) | 100% (active) | 99.4% (active) | 95% (active) | 99% (active) | 99.5% (active) | 98% (active) | 94% (active) | 99.5% (active) | 95% (active) | 99% (active) | 97% (active) | 99% (active) | 99% (active) | 99.5% (active) |
| CCC[CH2][Sn]1([CH2]CCC)[O]CC(CN(C)Cc2ccccc2)[O]1 (configuration not stated) | 3% (inactive) | 3% (inactive) | 88.7% (active) | 12% (inactive) | 12% (inactive) | 90.1% (active) | -5% (inactive) | -5% (inactive) | 20.2% (inactive) | -2% (inactive) | -2% (inactive) | 89.2% (active) | -1% (inactive) | -1% (inactive) | 87.5% (active) | 0% (inactive) | 0% (inactive) | 81.8% (active) |
| C/C(=N\N)C(CN1CCCCC1)C(c1ccccc1)c1c(O)c2ccccc2oc1=O (configuration not stated) | 3% (inactive) | 3% (inactive) | 79.8% (active) | 1% (inactive) | 1% (inactive) | 63.8% (inactive) | 3% (inactive) | 3% (inactive) | 81.7% (active) | 4% (inactive) | 4% (inactive) | 74% (active) | 3% (inactive) | 3% (inactive) | 76.3% (active) | 8% (inactive) | 8% (inactive) | 80% (active) |
| CN(/N=C/c1ccc(Cl)cc1)P(=O)(N1CC1)N1CC1 | 24% (inactive) | 28% (inactive) | -15.7% (inactive) | 14% (inactive) | 17% (inactive) | -12.2% (inactive) | 18% (inactive) | 24% (inactive) | -3.4% (inactive) | 31% (inactive) | 20% (inactive) | 11.7% (inactive) | 18% (inactive) | 18% (inactive) | -0.25% (inactive) | 23% (inactive) | 28% (inactive) | 0.65% (inactive) |
| c1ccc([Te][Te]c2ccccc2)cc1 | 62% (inactive) | 90% (active) | 17.6% (inactive) | 22% (inactive) | 68% (inactive) | 36.2% (inactive) | 40% (inactive) | 79% (active) | 75% (active) | 49% (inactive) | 63% (inactive) | 71.2% (active) | 52% (inactive) | 68% (inactive) | 41.5% (inactive) | 56% (inactive) | 88% (active) | 86% (active) |
| Clc1ccc2c(NCCCCN3OC3c3ccccc3)ccnc2c1 (configuration not stated) | 30% (inactive) | 67% (inactive) | 58.2% (inactive) | 22% (inactive) | 56% (inactive) | 48.6% (inactive) | 23% (inactive) | 57% (inactive) | 67.5% (inactive) | 11% (inactive) | 32% (inactive) | 11.3% (inactive) | 24% (inactive) | 43% (inactive) | 34.2% (inactive) | 30% (inactive) | 84% (active) | 35.2% (inactive) |
| COC(=O)C1=C(C(=O)OC)[C]([Hg][CH3])(C(C)=O)N=N1 (configuration not stated) | 99% (active) | 99% (active) | 99.6% (active) | 99% (active) | 99% (active) | 99.5% (active) | 99% (active) | 99% (active) | 99.8% (active) | 99% (active) | 99% (active) | 99.5% (active) | 99% (active) | 98% (active) | 99.2% (active) | 99% (active) | 99% (active) | 99.5% (active) |
| O=C(O)C1C2c3ccccc3C(c3ccccc32)C1Br (configuration not stated) | -13% (inactive) | 3% (inactive) | 2.7% (inactive) | 0% (inactive) | 9% (inactive) | 3.8% (inactive) | -7% (inactive) | 8% (inactive) | -1.2% (inactive) | 3% (inactive) | -1% (inactive) | 34.2% (inactive) | -20% (inactive) | -29% (inactive) | -8.2% (inactive) | -11% (inactive) | -8% (inactive) | 14.1% (inactive) |
| O=[As]c1ccc(Cl)cc1Cl (configuration not stated) | 100% (active) | 99% (active) | 99.7% (active) | 100% (active) | 100% (active) | 99.7% (active) | 99% (active) | 100% (active) | 99.7% (active) | 100% (active) | 99% (active) | 99.3% (active) | 99% (active) | 100% (active) | 99.2% (active) | 100% (active) | 99% (active) | 99.3% (active) |
| NC(=O)c1ccc(N)nc1 | 5% (inactive) | 30% (inactive) | 20.9% (inactive) | -28% (inactive) | -14% (inactive) | -14% (inactive) | -13% (inactive) | 3% (inactive) | 19.4% (inactive) | 10% (inactive) | 15% (inactive) | 4.4% (inactive) | -12% (inactive) | 12% (inactive) | 11.2% (inactive) | -10% (inactive) | 8% (inactive) | 7.75% (inactive) |
| CCN(CC)C(=S)S | 66% (inactive) | 99% (active) | 48.6% (inactive) and 99.3% (active) | 66% (inactive) | 99% (active) | 28% (inactive) and 99.5% (active) | 58% (inactive) | 99% (active) | 34.9% (inactive) and 99.5% (active) | 8% (inactive) | 99% (active) | 21.3% (inactive) and 98.8% (active) | 65% (inactive) | 99% (active) | 8.05% (inactive) and 99.5% (active) | 75% (active) | 99% (active) | 26.8% (inactive) and 99.5% (active) |
| [Br][Ni][Br].c1ccc(CN2CCN(Cc3ccccc3)CCN(Cc3ccccc3)CCN(Cc3ccccc3)CC2)cc1 | 0% (inactive) | 82% (active) | 96.7% (active) | 0% (inactive) | 62% (inactive) | 98.3% (active) | -2% (inactive) | 65% (inactive) | 97.6% (active) | -2% (inactive) | 78% (active) | 98.2% (active) | 3% (inactive) | 92% (active) | 98.5% (active) | 3% (inactive) | 92% (active) | 98.2% (active) |
| [N-]=[N+]=NS(=O)(=O)c1cccc([N+](=O)[O-])c1 | 8% (inactive) | 100% (active) | 80.2% (active) | -17% (inactive) | 100% (active) | 87.1% (active) | -34% (inactive) | 99% (active) | 89.1% (active) | 8% (inactive) | 99% (active) | 90.8% (active) | -24% (inactive) | 100% (active) | 90.8% (active) | -5% (inactive) | 100% (active) | 92.7% (active) |
| CSCCl | 3% (inactive) | 51% (inactive) | 88.2% (active) | 3% (inactive) | 73% (active) | 94.5% (active) | 4% (inactive) | 86% (active) | 90% (active) | 11% (inactive) | 97% (active) | 88.8% (active) | 0% (inactive) | 75% (active) | 97.6% (active) | -6% (inactive) | 95% (active) | 95% (active) |
| C[N-]c1nnnn1C.[Au+].c1ccc([PH+](c2ccccc2)c2ccccc2)cc1 | 99% (active) | 97% (active) | 96.3% (active) | 99% (active) | 95% (active) | 97.9% (active) | 99% (active) | 97% (active) | 97% (active) | 96% (active) | 95% (active) | 97.2% (active) | 98% (active) | 96% (active) | 96% (active) | 97% (active) | 94% (active) | 97% (active) |
| CC(O)C(=O)O.CC(O)C(=O)O.[Ni] (configuration not stated) | -1% (inactive) | 7% (inactive) | 4.2% (inactive) | 5% (inactive) | 3% (inactive) | 19.1% (inactive) | -1% (inactive) | 4% (inactive) | 0.95% (inactive) | -5% (inactive) | -2% (inactive) | 74% (active) | 1% (inactive) | 0% (inactive) | 18.1% (inactive) | -2% (inactive) | 12% (inactive) | 19.4% (inactive) |
| CN1CSC(=S)N(C)C1 | 21% (inactive) | 95% (active) | 97.3% (active) | 19% (inactive) | 99% (active) | 99.5% (active) | 17% (inactive) | 97% (active) | 95.9% (active) | 13% (inactive) | 98% (active) | 94.3% (active) | 4% (inactive) | 96% (active) | 99.5% (active) | 4% (inactive) | 96% (active) | 95.7% (active) |
| Nc1nc(N)c(-c2ccc(Cl)c(Cl)c2)c(CCc2ccc(CNC(=O)Nc3ccc(S(=O)(=O)F)cc3)cc2)n1 | 4% (inactive) | 28% (inactive) | 56.8% (inactive) | 0% (inactive) | 19% (inactive) | 34% (inactive) | -4% (inactive) | 35% (inactive) | 79.8% (active) | 1% (inactive) | 40% (inactive) | 25.8% (inactive) | -1% (inactive) | 25% (inactive) | 25% (inactive) | 4% (inactive) | 82% (active) | 84.7% (active) |
| CC(=O)C(CN(C)C)C(c1ccccc1)c1c(O)c2ccccc2oc1=O (configuration not stated) | 22% (inactive) | 22% (inactive) | 65.7% (inactive) | 20% (inactive) | 20% (inactive) | 54.4% (inactive) | 4% (inactive) | 4% (inactive) | 70.8% (active) | -4% (inactive) | -4% (inactive) | 64% (inactive) | 13% (inactive) | 13% (inactive) | 59.6% (inactive) | 17% (inactive) | 17% (inactive) | 64.2% (inactive) |
